Sampled rows, rich in hits. Any-hit rate of the full collection: about 3.5%.
FBW7 activator = FBW7 E3 ligase activators, primary screen, biochemical, AlphaScreen, human; AlphaScreen FBW7–phospho-cyclin E peptide binding, activator screen; AID 1259310, 2017; normalized activity (activation), % at 26.1 µM; 0.13% of 650,000 active; F-box/WD repeat-containing protein 7 (Homo sapiens), Q969H0; in the data active = normalized activity above about 1.9%;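 note: purified mutant Fbw7 with reduced substrate affinity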
GPR151 ag = activators of human GPR151, primary screen, cell-based, PathHunter beta-arrestin, luminescence. G-protein coupled receptor 151 (Homo sapiens), Q8TDV0. PathHunter beta-arrestin GPR151 cells. activation, % at 11.2 µM. 1% of 650,000 active; in the data active = activation above about 4.9%;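 note: 0% = median of compound wells and 100% = cells with positive control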
TEAD-YAP inh = TEAD-YAP interaction inhibition, primary screen, TEAD-YAP interaction inhibitor project, luminescence, HEK-TIYL cells; TEAD-Gal4/YAP UAS-luciferase luminescence; inhibition, % at 9.12 µM; 1.4% of 640,000 active; in the data active = inhibition above about 32%;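 note: 0% = median of test compound wells and 100% = reference inhibitor wells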
MITF primary = MITF inhibitors, primary screen, biochemical, AlphaScreen, human | AlphaScreen MITF homodimerization, bead proximity signal | inhibition, % at 2.6 µM | 0.91% of 650,000 active | AID 1259374, 2018; in the data active = inhibition above about 50%;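 note: 0% = vehicle wells with protein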
Target sequence (O75030 whole entry, looked up): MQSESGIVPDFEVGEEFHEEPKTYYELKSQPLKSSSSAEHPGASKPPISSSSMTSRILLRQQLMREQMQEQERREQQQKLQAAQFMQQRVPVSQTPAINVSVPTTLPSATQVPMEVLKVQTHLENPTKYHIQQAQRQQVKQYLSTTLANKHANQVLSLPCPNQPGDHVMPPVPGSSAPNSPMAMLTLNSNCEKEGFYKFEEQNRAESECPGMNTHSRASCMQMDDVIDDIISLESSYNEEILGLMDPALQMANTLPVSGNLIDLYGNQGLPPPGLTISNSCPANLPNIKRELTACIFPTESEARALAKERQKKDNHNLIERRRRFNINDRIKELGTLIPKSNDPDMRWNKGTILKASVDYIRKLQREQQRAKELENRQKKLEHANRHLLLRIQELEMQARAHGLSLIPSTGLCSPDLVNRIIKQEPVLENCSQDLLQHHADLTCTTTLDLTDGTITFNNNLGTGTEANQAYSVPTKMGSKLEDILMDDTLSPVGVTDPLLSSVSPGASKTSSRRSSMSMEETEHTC
Numbers without * were called inactive.

SMILES	FBW7 activator	GPR151 ag	TEAD-YAP inh	MITF primary
CC(=O)C1=NN(c2ccc(Cl)cc2)C(c2ccc3c(c2)OCO3)N1C(C)(C)C (configuration not stated)	2.0*	0	2	28
CCCCNC(=S)N(C)/N=C/c1cc(OC)c(OC)cc1OC	0	0	-2	-1
Cc1ccc(OCC(=O)Nc2ccc(NC(=O)c3ccco3)cc2)cc1C	0	3	-9	-14
CCCC[n+]1ccccc1/C=C1\Sc2ccccc2N1CC	0	0	89*	3
COc1ccc(C2C(C#N)=C(N)Oc3n[nH]c(C(C)(C)C)c32)c(OC)c1 (configuration not stated)	0	-1	-4	-4
CCc1cc2c(=O)c(-c3ccc4c(c3)OCCCO4)coc2cc1OC(C)C(=O)OC (configuration not stated)	0	4	23	4
CC(C)(C)c1ccc(C(=O)Nc2sccc2C(N)=O)cc1	0	-6	69*	-4
COc1ccc(N=CC2=C(O)CC(c3cccc(Cl)c3)CC2=O)cc1OC (configuration not stated)	0	0	4	-7
C/C(=N\NC(N)=O)c1ccc([N+](=O)[O-])cc1	0	3	1	1
O=C(Nc1ccc2c(c1)C(=O)NC2=O)c1cc2ccccc2o1	0	-1	-2	1
CCN(CC)Cc1c(C(=O)N/N=C/c2ccc(O)c([N+](=O)[O-])c2)nnn1-c1nonc1N	0	-1	12	75*
CC12CN(CO)CC(C)(CN(Cc3ccccc3)C1)C2=O	2.6*	1	8	7
C=CCN1C(=O)/C(=C/c2ccc(OCc3cccc(C(=O)O)c3)cc2)C(=O)NC1=S	0	-10	79*	-2
Cc1ccc2nc(N(CCCn3ccnc3)C(=O)c3ccc(F)cc3)sc2c1	0	0	-2	4
CCCN=C(CC)C1=C(O)C(C(=O)OC)C(C)(C)CC1=O (configuration not stated)	0	0	7	14
Cc1ccc(CNS(=O)(=O)c2ccc(F)c(C(=O)Nc3ccc(Br)cc3)c2)cc1	0	0	-5	-2
CN(C)c1cccc(C(=O)NCC2CCC3(CCN(Cc4ccncc4)CC3)O2)c1 (configuration not stated)	0	0	-1	2
COc1ccccc1N1CCN(C(=O)c2cc(OC)c(OC)c(OC)c2)CC1	0	1	64*	-8
COc1cccc(CC(=O)NCCCNc2nc3cc4c(cc3cc2C#N)OCO4)c1	1	-2	61*	2
Nc1nc2cc3c(cc2cc1C(=O)Nc1ccccc1)OCO3	0	0	42*	6
COc1ccc(CNc2nccn3c(-c4cccc5ccccc45)cnc23)cc1	2.2*	1	-8	4
CCOc1cc(/C=C2/N=C(c3ccccc3)NC2=O)cc(Cl)c1O	0	0	4	-12
CC(=O)c1cccc(-c2nc(NCc3nc4ccccc4[nH]3)c3ncn(C(C)C)c3n2)c1	0	2	67*	-1
COc1ccc(C(=O)/C=C/Nc2cc(C)ccn2)cc1	0	-7	36*	1
c1ccc2c(NCCc3cnc[nH]3)c3ccccc3nc2c1	0	-2	77*	12
SMILES	FBW7 activator	GPR151 ag	TEAD-YAP inh	MITF primary
Cc1ccc2[nH]c3nc(N/N=C/c4ccc(O)c(O)c4)nnc3c2c1	-1	-1	-4	87*
CC(=O)NS(=O)(=O)c1ccc(NC(=O)c2c(-c3ccccc3Cl)noc2C)cc1	1.9*	1	-10	13
CCOc1ccc(/C(O)=C2/C(=O)C(=O)N(CCN(CC)CC)C2c2ccc(Br)cc2)cc1C (configuration not stated)	0	0	-9	-11
CC(C)CNc1cc(N2CCOCC2)c2noc3c2c1C(=O)c1ccccc1-3	0	-1	3	52*
Oc1ccc(CCNc2nc(Nc3ccncc3)nc3c2ncn3-c2ccccc2)cc1	0	1	56*	-4
CCOc1ccc2nc(NC(=O)NC(=O)C(F)(F)F)sc2c1	0	-2	63*	-4
Cc1cc([N+](=O)[O-])ccc1NC(=O)Cc1ccc(F)cc1	0	0	8	-7
Cc1cccc2c1[nH]c1nc(N/N=C\c3c[nH]c4ccccc34)nnc12	0	-1	44*	-2
c1ccc(-n2cnc3c(NCc4nc5ccccc5[nH]4)nc(N4CCc5ccccc5C4)nc32)cc1	0	1	-13	3
CCOC(=O)C1=C(C)N=c2s/c(=C/c3ccc(-c4ccc(C(=O)OCC)cc4)o3)c(=O)n2C1c1ccc(N(C)C)cc1 (configuration not stated)	0	0	-23	3
Cc1ccc(C(=O)Nc2ccc(NC(=O)C(C)C)cc2)c(C)c1	0	0	-6	-10
Oc1ccc(/C=N/n2c(-c3ccncc3)n[nH]c2=S)cc1O	0	-1	4	63*
Cc1cc(/C=C(\C#N)C(=O)OCC(=O)NCc2cccs2)c(C)n1CC(C)C	0	-2	49*	9
O=C(O)CC1S/C(=N/N=C/c2cccc([N+](=O)[O-])c2O)NC1=O (configuration not stated)	-1	0	-8	91*
Cc1nc2sccn2c1CN1CCCC(N(C)CCc2ccccc2)C1 (configuration not stated)	0	1	43*	-1
CCOC(=O)c1ccc(Nc2c3c(nc4ccccc24)CCC3)cc1	0	0	42*	-7
COc1ccc(COC(=O)C2=C(C)NC(=O)NC2c2ccc([N+](=O)[O-])cc2)cc1 (configuration not stated)	0	0	44*	11
NC(=O)/C=C/C(=O)Nc1ccccc1	0	-1	-1	-3
CCCNc1nc(NCCCN2CCCC2=O)nc2c1ncn2-c1ccsc1	0	-1	48*	8
O=C(CSc1ccc2nnc(-c3cccc(F)c3)n2n1)N1CCc2ccccc21	0	1	-4	1
CCOc1ccc(S(=O)(=O)Nc2ccc(N3CCCC3=O)c(OC)c2)cc1	0	1	12	16
CSc1ccc(CN2CCN(C(=O)c3ccc(-c4ccccc4)cc3)CC2)cc1	0	0	7	1
c1ccc(CNc2nc(Nc3ccc(N4CCOCC4)cc3)nc3c2ncn3-c2ccsc2)cc1	0	3	-10	21
